ChEMBL document CHEMBL3988442, “University of Dundee, Small-Polar-MMV Screening Library” (2021)
In all, about 53,000 compounds went through this assay and about 900 (1.7%) showed an effect of 50% or more. Many of the other results were omitted from the sample, so strong results are more common in it than they were.

What follows are compounds tested on Mycobacterium tuberculosis (assay: Cornell - Phenotypic assay to identify agents that inhibit growth of Mycobacterium tuberculosis). Conditions: 10 mM as filed; unlikely as a test dose.
Type: functional
Design: scale not given: direction of the effect not stated beside the values

Row | Structure (SMILES) | Percent Effect [%]
1 | O=C(CNc1ccc(OC2CCOC2)cc1)NCc1cccs1 (configuration not stated) | 8.02
2 | Cc1noc(C)c1CN1CCO[C@H]2CNC[C@H]21.Cl.Cl | 71.41
3 | CS(=O)(=O)c1snnc1C1CCN(Cc2cccc(O)c2)CC1 | -3.307
4 | Cc1nnc(NC(=O)c2cc(S(=O)(=O)N3CCSCC3)c[nH]2)s1 | -1.205
5 | COc1cccc(CNCc2ccccc2Cl)c1O | -0.8125
6 | COC(=O)C(C)NC(=O)CSCc1nc(O)c2cc(C(C)C)sc2n1 (configuration not stated) | 10.11
7 | CCN1CCN(c2nsc(-c3cccnc3)c2C#N)CC1 | 8.063
8 | N#Cc1nc(COc2ccc3c(c2)OCO3)oc1NC1CCCCC1 | 58.43
9 | Cc1nn(C)cc1NC(=O)CC1CCN(C(=O)Cc2ccccc2)CC1 | -9.652
10 | Cc1nnc(NCc2ccc(Cl)cc2)o1 | 21.04
11 | CCc1cc(NC2CCOCC2)n2nc(C)c(C)c2n1 | 14.02
12 | O=C(c1cc(-c2ccn(CC3CC3)n2)n2ccccc12)N1CCCO1 | 45.3
13 | COc1ccccc1OCCNCCn1cccn1 | 4.031
14 | CCc1c(C)sc2c1c(N)nc(=O)n2CCN1CCCCC1 | 22.93
15 | CC(C)c1ccc(S(=O)(=O)N2CSCC2C(=O)NCC(F)(F)F)cc1 (configuration not stated) | 11.48
16 | NCc1ccccc1Sc1ccc(O)cc1.O=C(O)/C=C\C(=O)O | 11.62
17 | CN1CCCC(c2nccnc2-c2cccc(C(F)(F)F)c2)C1 (configuration not stated) | 32.41
18 | CC(=O)N[C@@H]1CN(Cc2cccs2)C[C@H]1c1ccc(C)o1 | 10.2
19 | O=S(=O)(c1ccc(F)c(F)c1)n1cc(Cl)cn1 | -7.033
20 | Cc1ccc(CN2CCc3onc(C(=O)Nc4cccnc4)c3C2)o1.O=C(O)C(F)(F)F.O=C(O)C(F)(F)F | 61.31
21 | O=C1NCC(C(=O)Nc2ncc(Cc3ccccc3)s2)N1 (configuration not stated) | -21.97
22 | Cc1ccsc1CN(Cc1ccccn1)CC(C)C | -11.16
23 | Cc1cc(NC(=O)Cc2ccccc2O)cnc1N1CCCCC1 | 28.35
24 | COc1ccccc1CN(Cc1cccs1)S(=O)(=O)N(C)C(C)C | 41.56
25 | O=C(Nc1cccs1)NC(CCCO)c1ccccc1 (configuration not stated) | 101.4
26 | Cc1cnn(Cc2ccc(NC(=O)N[C@@H]3C=C[C@H](CO)C3)cc2)c1 | 20.48

Row | Structure (SMILES) | Percent Effect [%]
27 | COc1cccc(S(=O)(=O)NC(=O)CCC2CCCC2)c1 | 12.89
28 | O=S(=O)(c1ccccc1Cl)N1CCC2(CC1)OCCS2 | 36.27
29 | Cc1cccc(CN2C(=O)C[C@H]3[C@@H]2CCN3Cc2ccc(F)cc2)n1.O=C(O)C(F)(F)F.O=C(O)C(F)(F)F | 15.09
30 | Cc1cc(C)n(CC(=O)N2CCCCC2CCN2CCCC2=O)c(=O)n1 (configuration not stated) | 8.917
31 | c1cc(CN2CCC(Cc3noc(C4CC4)n3)CC2)c2c(c1)OCO2 | 11.43
32 | O=C(NCCCO)Nc1cnc2cc(Cl)ccc2c1O | 81.69
33 | CN1CCN([C@@H]2CN(C(=O)c3cc4cccc(F)c4[nH]3)C[C@H]2O)CC1 | 38.63
34 | CN(C(=O)NC1CC1)C1CCN(c2ccc(Cl)cc2)CC1 | 17.37
35 | Cc1cc(C(=O)NC2CCN(CC(N)=O)CC2)nn1C(C)(C)C | 11.5
36 | COc1ccc(N2CCN(C(=O)COc3c(C)occc3=O)CC2)cc1 | 55.27
37 | NC(=O)NC(=O)CCN(Cc1ccccc1)CC1CCOCC1 | 53.84
38 | O=C(Nc1nc2c(s1)CN(S(=O)(=O)C1CC1)CC2)c1c(F)cccc1F | 0.32
39 | Cn1nc(Br)c2c(NCCNc3ncccn3)ncnc21 | 7.21
40 | CC(C)c1cc(N2CCC(CCC(=O)NC3CC3)CC2)n2nccc2n1 | 19.75
41 | CN(Cc1cccnc1)[C@@H]1CN(c2ccccn2)[C@@H]2CCCO[C@H]12 | 3.977
42 | CC(C)C(=O)N1CCN(C(=O)c2cc(C(C)C)no2)[C@H]2CS(=O)(=O)C[C@H]21 | 24.89
43 | CC(C)NC1CCN(CCc2ccc3c(c2)CCO3)CC1 | 56.74
44 | O=C(NCCc1cccc(F)c1)C1(n2cnnn2)CCCCC1 | 18.95
45 | CC(C)c1nn(C)c(N(C)C)c1CNCC(O)COc1ccccc1 (configuration not stated) | 51.29
46 | Cn1nc(COc2cccnc2)c2c1CCN(CC1CC1)C2.O=C(O)C(F)(F)F.O=C(O)C(F)(F)F | -1.302
47 | CS(=O)(=O)NCCCNC(=O)c1cccc(-n2cccc2)c1 | -24.26
48 | Cc1cc(C)nc(N2Cc3cnn(Cc4ccc(F)cc4)c3C2)n1 | 1.875
49 | Cc1noc(C2(C)CCN(C(=O)C(C)C)CC2)n1 | -18.49
50 | CCCSc1nc(O)c(CC)c(=O)n1-c1ccccc1 | 98.89
51 | COCCC(=O)NCc1ccc(-c2ccccc2C(=O)O)nc1 | 47.85
52 | Cn1cc(N2C(=O)CC[C@@H]3[C@H]2CCN3Cc2cccc(C#N)c2)cn1.O=C(O)C(F)(F)F.O=C(O)C(F)(F)F | 14.16
